# Source: PubChem BioAssay
# ADAM10 inh: ADAM10 inhibition, QFRET primary screen; O14672; recombinant ADAM10, EDANS/DABCYL FRET peptide cleavage, 3 h; inhibition, % at 7 µM; 370,000 tested, 0.62% active; AID 720582;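 active = inhibition above a per-campaign cutoff equal to the mean of compounds falling between control-based bounds plus 3 SD, cut at about 20% in these data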;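 also: 0% = DMSO wells while the 100% control is not disclosed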
# Target sequence (O14672 214-748 limits assumed): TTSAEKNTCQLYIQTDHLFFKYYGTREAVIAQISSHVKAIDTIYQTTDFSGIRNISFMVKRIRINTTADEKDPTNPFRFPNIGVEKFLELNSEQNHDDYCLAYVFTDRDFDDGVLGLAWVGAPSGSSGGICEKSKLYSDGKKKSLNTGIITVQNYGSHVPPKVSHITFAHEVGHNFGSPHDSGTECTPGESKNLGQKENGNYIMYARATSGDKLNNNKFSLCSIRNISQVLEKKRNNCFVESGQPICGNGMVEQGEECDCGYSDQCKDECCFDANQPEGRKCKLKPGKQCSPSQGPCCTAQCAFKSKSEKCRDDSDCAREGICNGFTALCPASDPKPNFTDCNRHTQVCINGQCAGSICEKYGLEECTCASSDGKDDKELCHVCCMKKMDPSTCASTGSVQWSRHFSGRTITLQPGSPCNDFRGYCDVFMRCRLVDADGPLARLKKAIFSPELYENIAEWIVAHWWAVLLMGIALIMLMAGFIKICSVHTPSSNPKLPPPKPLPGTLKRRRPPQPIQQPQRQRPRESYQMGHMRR
# FAS TE block: inhibitors of human fatty acid synthase thioesterase domain | inhibition, % at 15 µM | 360,000 tested, 0.67% active | recombinant FAS-TE, OMFH fluorogenic substrate, fluorescence endpoint;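 active = compounds whose normalised, plate-corrected inhibition of enzyme fluorescence in the single-dose primary screen is 50% or more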;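 also: 0% = DMSO with enzyme and 100% = substrate without enzyme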
# HGIII-sPLA2 inh: Inhibits HGIII-sPLA2 liposome hydrolysis, primary screen. AID 743126. 370,000 tested, 0.56% active. Q9NZ20. inhibition, % at 12.2 µM. QFRET BODIPY PC-A2 liposome hydrolysis, fluorescence;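 active = inhibition above mean plus 3 SD of compounds lying within the high and low control bounds, cut at about 19% in these data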;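 also: 0% = median of test compound wells and 100% = no enzyme DMSO wells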
# ADAM17 inh: ADAM17 inhibition, QFRET primary screen | 370,000 tested, 0.83% active | P78536 | recombinant ADAM17, EDANS/DABCYL FRET peptide cleavage | inhibition, % at 6.95 µM | AID 720648;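 active = inhibition above the mean of compounds lying between control limits plus 3 SD, set per campaign, cut at about 8.5% in these data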;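 also: 0% = DMSO-only wells as the low control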
# NR3A LBD binder: NR3A (human) ligand-binding domain modulation | NR3A LBD differential scanning fluorimetry, Tm shift; 0% = protein alone, 100% = glycine-bound protein | Tm shift relative to glycine control, % at 25 µM | 340,000 tested, 2.5% active;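 active = melting temperature shift of at least 10% of the positive control shift, at one fixed dose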
# * hit, by the source's call; i = inactive; . = no result shown. Most compounds without a hit are left out; they make up all but 4.3% or so of the library.
SMILES,ADAM10 inh,FAS TE block,HGIII-sPLA2 inh,ADAM17 inh,NR3A LBD binder
C#CCN1CC(N(C)CCO)CS1(=O)=O (configuration not stated),-2,.,6,0,.
COc1cccc(NS(=O)(=O)c2ccc3[nH]cc(C(=O)NCCC(C)C)c(=O)c3c2)c1,12,-4,-63,7,18*
O=C(CSc1nc2cc3ccccc3cc2[nH]1)Nc1ccc(F)cc1,16,3,-23,6,17*
COc1ccc(Br)c(C(=O)OCC(=O)Nc2cc(C)on2)c1,-1,-1,0,-3,.
O=C(COc1cc(Cl)c(Cl)cc1Cl)Nc1ccncc1,3,7,1,-1,545*
NS(=O)(=O)c1ccc(Nc2ccc3cc(S(=O)(=O)N4CCCCC4)ccc3n2)cc1,i,42,-36,-364,37*
COc1ccc(NC(=O)C(c2ccc(C)cc2)N(C)C(=O)CC2NC(=O)NC2=O)cc1 (configuration not stated),1,-12,-2,-2,12*
O=C(Nc1ccccc1F)c1ccc(OCc2ccccc2)cc1,4,-2,2,-1,17*
C=CCN(C(=O)[C@@H](C)[C@@H](O)c1ccc2ccccc2c1)c1ccccc1,1,.,-7,-3,.
O=C(N/N=C/c1ccc2c(c1)OCO2)c1ccc(COCC(F)(F)C(F)F)cc1,.,-3,.,.,-8
O=c1c2ccccc2ncn1-c1cccc([N+](=O)[O-])c1,-4,-2,20*,-3,0
NC(=O)COC(=O)c1cccc(NS(=O)(=O)/C=C/c2ccccc2)c1,-4,-11,-11,-1,12*
FC(F)(F)c1cc(CNC2CCC23CCCCC3)ccc1Cl (configuration not stated),2,.,3,-1,.
COC(=O)C1CN(C2CCCC2)CCS(=O)(=O)N1Cc1ccccc1 (configuration not stated),-12,.,1,-4,.
CSc1nsc(SCC(=O)Nc2ccccc2)n1,8,1,-10,2,-8
CC(C)(C)c1ccc(-c2nnc(SCC(=O)Nc3ccc(Oc4ccccc4)cc3)n2Cc2ccco2)cc1,0,.,-4,0,.
COc1ccc(/C=C/C(=O)Oc2ccc(/C=N\NC(=O)c3ccc(F)cc3)cc2)cc1,-4,5,10,-4,15*
Clc1ccc(-n2ncc3c(NCc4ccco4)ncnc32)cc1,0,7,3,-2,-3
Cc1ccc(NC(=S)Nc2nc(CC(=O)Nc3ccccc3)cs2)cc1,6,-6,11,-1,17*
COc1ccc(Cl)cc1Nc1nc(-c2cccnc2)cs1,-2,22,-3,5,24*
CCc1ccccc1N(CC(=O)Nc1cccnc1)S(=O)(=O)c1ccccc1,-1,-1,-4,0,12*
Cc1cccc(C)c1NC(=O)CN1N=NC2C(=O)N(c3cccc(Cl)c3)C(=O)C21 (configuration not stated),2,-7,-16,0,18*
N#CCC[C@H]1CC[C@]2(CCCN(C(=O)C3CCCCC3)C2)O1,2,.,10,3,.
CC1(Cc2cccc(F)c2)C(=O)Nc2ccc(S(=O)(=O)NC3CCCCC3)cc21 (configuration not stated),7,12,-23,3,.
COc1ccc2c(c1)NC(=O)[C@@]2(CCN1C(=O)c2ccccc2C1=O)c1[nH]c2ccccc2c1CCN1C(=O)c2ccccc2C1=O,11,.,-2,3,.
SMILES,ADAM10 inh,FAS TE block,HGIII-sPLA2 inh,ADAM17 inh,NR3A LBD binder
O=C(CSc1nnc2c(n1)[nH]c1ccc(S(=O)(=O)N3CCOCC3)cc12)Nc1ccc(F)c(F)c1,5,-9,-7,2,35*
CCC12CN(C(=O)c3ccc(OC)cc3)CC(CC)(CN(C(=O)c3ccc(OC)cc3)C1)C2=O,-10,-7,4,-4,0
Cc1ccc(C)c(NS(=O)(=O)c2ccc(NC(=O)CSc3ccc(Cl)cc3)cc2)c1,6,12,-11,-3,1
CCN(c1ccccc1)S(=O)(=O)c1cc(C(=O)Nc2cccc(Cl)c2)ccc1F,13,37,-10,7,15*
Clc1ccc(-n2c(SCc3cccc4ccccc34)nnc2-c2cccnc2)cc1,15,.,-11,8,.
Cc1ccc(-c2cc(C(=O)Nc3ccc(S(=O)(=O)Nc4nccs4)cc3)c3ccccc3n2)c(C)c1,40*,14,-39,20*,15*
O=C(Nc1nc(-c2ccccc2Cl)cs1)c1cccnc1,3,0,-2,-5,10*
Oc1ccc(-c2cnc3ccccc3n2)cc1,2,-3,-12,1,37*
CSc1cccc(NC(=O)Nc2nc3c(C)cccc3s2)c1,-5,-1,-3,-3,18*
CCCCc1cccc2[nH]cc(C)c12,0,.,-3,-2,.
COc1cccc(C(=O)Nc2ccc(NC(=O)C(C)(C)C)cn2)c1,-4,-2,3,-5,17*
C#CCn1c(=NC(=O)c2ccc(S(=O)(=O)N3CCc4ccccc4C3)cc2)sc2cc(S(N)(=O)=O)ccc21,.,-8,.,.,-4
CC(C)CN1CN2Cc3ccccc3C2CS1(=O)=O (configuration not stated),-10,.,17,-7,.
O=C(COC(=O)CCc1c[nH]c2ccccc12)Nc1ccc([N+](=O)[O-])cc1,9,21,-90,1,35*
O=C(/C=C/c1ccccc1)NC(NC(=S)Nc1cc(Cl)ccc1Cl)C(Cl)(Cl)Cl (configuration not stated),1,2,3,-2,30*
CC(=O)Nc1ccc(S(=O)(=O)Nc2ccc(Cl)nn2)cc1,-3,-9,8,-5,-2
COc1ccc(S[C@]2(C(=O)N3CCN(c4ncccn4)CC3)CC(=O)N(C(=O)Nc3ccc(C)c(Cl)c3)[C@@H]2c2ccc(OC)cc2)cc1,0,.,-2,-1,.
Cc1ccc(S(=O)(=O)N2CCN(C(=O)c3cc(S(=O)(=O)N4CCOCC4)ccc3Cl)CC2)c(C)c1,-2,17,-7,1,12*
Oc1ccc(-c2nc3c4c(ncn3n2)-c2ccccc2CC42CCCC2)cc1,3,29,6,-4,61*
COc1ccc(C(=O)Nc2ccc3c(c2)Cc2ccccc2-3)cc1,-7,-11,-8,-6,17*
O=C(Nc1ccccc1)c1ccc(N2CCN(c3ccccn3)CC2)c(S(=O)(=O)N2CCOCC2)c1,14,25,-12,4,-6
O=S(=O)(NCCS(=O)(=O)N1CCN(c2ccccc2)CC1)c1ccccc1,-5,3,-11,-4,-1
CCn1cc(S(=O)(=O)NCCc2ccccc2OC)cn1,-1,-2,4,-4,11*
COC(=O)C1=C(C)N(C)C(=NCc2ccccc2)NC1c1cccc(Cl)c1 (configuration not stated),-13,.,-5,-4,.
C[C@@]12C(=O)Nc3ccc(F)cc3C(=O)N1[C@H]1c3ccccc3OC[C@@H]1[C@@H]2c1ccccc1,.,9,.,.,-8
